Design in all cases: species or system human, MV4-11 + K-562 + COLO205 + SK-N-BE2 + OVCAR-8
The subject of one assay is ADCK1. The note with it: read-out: apparent Kd, compound concentrations: 100 nM and 1000 nM (sheet 'Samples'), n = 1.
The next assay concerns CDK17. The note with it: read-out: apparent Kd, compound concentrations: 100 nM and 1000 nM (sheet 'Samples'), n = 1.
A further assay relates to CSNK1A1. Particulars: read-out: apparent Kd, compound concentrations: 100 nM and 1000 nM (sheet 'Samples'), n = 1.
The next assay concerns MARK2. Particulars: read-out: apparent Kd, compound concentrations: 100 nM and 1000 nM (sheet 'Samples'), n = 1.
The next assay relates to PHKG2. The note with it: read-out: apparent Kd, n = 1.
The next assay has as its system RIOK2. The note with it: read-out: apparent Kd, n = 1.
For the next assay, the system named is RPS6KA4. The note with it: read-out: apparent Kd, compound concentrations: 100 nM and 1000 nM (sheet 'Samples'), n = 1.
The next assay concerns STK16. Particulars: read-out: apparent Kd, compound concentrations: 100 nM and 1000 nM (sheet 'Samples'), n = 1.
A further assay concerns STK3. Particulars: read-out: apparent Kd, compound concentrations: 100 nM and 1000 nM (sheet 'Samples'), n = 1.
A further assay has as its system TNIK. The note with it: read-out: apparent Kd, compound concentrations: 100 nM and 1000 nM (sheet 'Samples'), n = 1.
The test system of the next assay is PRKX. The note with it: read-out: apparent Kd, compound concentrations: 100 nM and 1000 nM (sheet 'Samples'), n = 1.
For another assay, the system named is ROCK2. The note with it: read-out: apparent Kd, compound concentrations: 100 nM and 1000 nM (sheet 'Samples'), n = 1.
A further assay has as its system HCK. The note with it: read-out: apparent Kd, compound concentrations: 100 nM and 1000 nM (sheet 'Samples'), n = 1.
A further assay relates to MAPK8. Particulars: read-out: apparent Kd, compound concentrations: 100 nM and 1000 nM (sheet 'Samples'), n = 1.
In a further assay the test system is SRC. Particulars: read-out: apparent Kd, n = 1.
Another assay relates to YES1. Particulars: read-out: apparent Kd, n = 1.
The test system of the next assay is EPHA2. Particulars: read-out: apparent Kd, n = 1.
The subject of the next assay is CSNK1E. Particulars: read-out: apparent Kd; compound concentrations: 100 nM and 1000 nM (sheet 'Samples'), CATDS: 1.0000373505011199E-2; n = 1.
The test system of the next assay is PRKAA2. Particulars: read-out: apparent Kd; compound concentrations: 100 nM and 1000 nM (sheet 'Samples'), CATDS: 4.4200978243391198E-2; n = 1.
The mark [1] stands for this setting: compound concentrations:100 nM and 1000 nM (sheet 'Samples').

Where two headings read alike, the source gives them in different places.

Consider `O=C(O)C(F)(F)F.O=c1[nH]ccc2nc(N[C@@H]3CCNC3)nc(Nc3ccc4c(c3)S(=O)(=O)CC4)c12` [GSK2181306A], for which the potency estimated from few doses in the assay with ADCK1 (CATDS: 1.2751360912585E-2) is 448 nM; in the assay with CDK17 (CATDS: 9.5654152520578493E-3), 979 nM; in the assay with CSNK1A1 (CATDS: 1.4603210367733301E-2), 330 nM; with MARK2 (CATDS: 1.1093040316995199E-2) it was 635 nM; in the assay with PHKG2 (compound concentrations: 100 nM and 1000 nM (sheet 'Samples'), CATDS: 1.09538750738594E-2), 657 nM; in the assay on RIOK2 (compound concentrations: 100 nM and 1000 nM (sheet 'Samples'), CATDS: 8.1231795228866102E-3), 1810 nM. The potency estimated from few doses was 258 nM in the assay with RPS6KA4 (CATDS: 1.6454900639240402E-2), 1130 nM in the assay on STK16 (CATDS: 9.1549687714340792E-3), 381 nM in the assay with STK3 (CATDS: 1.36866990132516E-2) and 467 nM with TNIK (CATDS: 1.2529799183739801E-2).
For `NCC(NC(=O)c1cc(-c2cn[nH]c2)c(-c2ccnc3[nH]ccc23)s1)c1ccccc1.NCC(NC(=O)c1cc(-c2cn[nH]c2)c(-c2ccnc3[nH]ccc23)s1)c1ccccc1.O=C(O)C(F)(F)F.O=C(O)C(F)(F)F` (centres unmarked) [GSK1325775A], the values for the potency estimated from few doses with CSNK1A1 (CATDS: 3.28567634973949E-2), in the assay with PRKX (CATDS: 4.4311971030028298E-2) and in the assay on ROCK2 (CATDS: 0.17011597804612999) were 1500 nM, 641 nM and 47.4 nM, respectively.
Take `CCn1c(-c2cccnc2O)nc2cnccc21` [SB-736715]: the potency estimated from few doses in the assay with CDK17 (CATDS: 1.55525424836102E-2) is 1200 nM; in the assay on CSNK1A1 (CATDS: 1.24384070369575E-2) it was 1990 nM; in the assay on HCK (CATDS: 1.6731376225889199E-2), 1040 nM; in the assay with MAPK8 (CATDS: 1.2937412229939001E-2), 1800 nM; with PHKG2 (compound concentrations: 100 nM and 1000 nM (sheet 'Samples'), CATDS: 1.25059866085428E-2), 1960 nM; in the assay with SRC (compound concentrations: 100 nM and 1000 nM (sheet 'Samples'), CATDS: 1.60653948835471E-2) it was 1130 nM. Also, the potency estimated from few doses in the assay with STK16 (CATDS: 1.41773006803768E-2) was 1460 nM; in the assay with STK3 (CATDS: 1.16838495849846E-2), 2360 nM; in the assay on YES1 (compound concentrations: 100 nM and 1000 nM (sheet 'Samples'), CATDS: 1.8559890598855499E-2), 859 nM.
Turning to `Cc1n[nH]c2cc(Nc3ccnc(Nc4cccc(CN5CCOCC5)c4)n3)ccc12` [GW682569X], the potency estimated from few doses in the assay with ADCK1 (CATDS: 0.121280285214534) was 760 nM; in the assay on MAPK8 (CATDS: 8.8519756402374403E-2) it was 1870 nM.
On to `Cc1ccccc1-n1ncc(C(=O)c2ccccc2)c1N` [RO1151248-000], for which the potency estimated from few doses is 1440 nM in the assay on EPHA2 (compound concentrations: 100 nM and 1000 nM (sheet 'Samples'), CATDS: 1.9884880942714601E-2); 1480 nM in the assay on HCK (CATDS: 1.9651331650111199E-2); 1290 nM with SRC (compound concentrations: 100 nM and 1000 nM (sheet 'Samples'), CATDS: 2.0715769219535499E-2); 1860 nM with STK16 (CATDS: 1.8222125974055099E-2).
Consider `CC(=O)N[C@@H](Cc1ccc(OP(=O)(O)O)cc1)C(=O)N[C@H]1CCC(=O)N2CCC[C@@H](C(=O)NCc3ccc(Cl)cc3)N2C1=O` [RO0325308-000], for which the potency estimated from few doses was 1130 nM in the assay with EPHA2 (setting [1]); 1880 nM in the assay with PHKG2 (setting [1]); 141 nM in the assay on RIOK2 (setting [1]); 1040 nM with SRC (setting [1]); 1030 nM in the assay on YES1 (setting [1]).
In the case of `O=C(O)C(F)(F)F.O=C(O)C(F)(F)F.O=c1[nH]ccc2nc(N[C@@H]3CCCNC3)nc(Nc3ccc(S(=O)(=O)N4CCOCC4)cc3)c12.O=c1[nH]ccc2nc(N[C@@H]3CCCNC3)nc(Nc3ccc(S(=O)(=O)N4CCOCC4)cc3)c12` [GSK2177277A], the potency estimated from few doses in the assay with CDK17 (CATDS: 6.5557639532583699E-3) is 1380 nM; with CSNK1A1 (CATDS: 1.2484395279946501E-2), 150 nM; in the assay with CSNK1E, 274 nM; with HCK (CATDS: 6.5481840851314196E-3), 1390 nM; in the assay on MARK2 (CATDS: 1.4475960848297199E-2), 105 nM; in the assay on PHKG2 (compound concentrations: 100 nM and 1000 nM (sheet 'Samples'), CATDS: 8.6754793941291007E-3) it was 430 nM. Further, the potency estimated from few doses is 13.7 nM with PRKAA2; 897 nM in the assay with PRKX (CATDS: 7.1625839917235003E-3); 2350 nM in the assay on RIOK2 (compound concentrations: 100 nM and 1000 nM (sheet 'Samples'), CATDS: 6.0080792942577401E-3); 503 nM with ROCK2 (CATDS: 8.2952674328971108E-3); 470 nM in the assay with RPS6KA4 (CATDS: 8.4573730907670092E-3); 485 nM with STK16 (CATDS: 8.3784020222335102E-3). Further, the results for the potency estimated from few doses in the assay on STK3 (CATDS: 4.2815354509816599E-2) and in the assay on TNIK (CATDS: 6.517178775647E-3) were 14.4 nM and 1420 nM, respectively.
